Experimental data reported in PubChem BioAssay (NCATS).
“And” between values parts separate entries of the source, which are not always exact repeats. Identical values can stand only once. Records with an inconclusive call do not appear. The source made the active and inactive calls. Unless noted, the call rests on the fitted dose curve; in most records, active means well fitted curve in the direction sought with a large enough effect; inconclusive means small, poorly fitted or top-dose-only effect, or another doubt; inactive means no such curve, though single readings can be large; an effect the other way counts as inactive or inconclusive. Where a SMILES comes first, the peptide text is derived from it. Bridges are numbered along the chain shown (N, C = ends). [ ]: non-standard residue; d: D form. hArg = N=C(N)NCCCC[C@H](N)C(=O)O; Mpa = O=C(O)CCS

How the values were obtained:
[1] = qHTS assay for small molecule agonists of the antioxidant response element (ARE) signaling pathway measured by Nrf2-dependant transcriptional activity (AID 720636; active means well fitted curve in the direction sought with a large enough effect in the repeat runs; an effect the other way counts as inactive or inconclusive;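 further: HepG2 cells with an ARE-driven luciferase reporter; % of control where 0% means no effect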)
In short: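 Attachment 6 hr at 37 C, then compound versus DMSO vehicle for 16 hr in ARE-luc HepG2 cells (1% dialyzed FBS); luminescence recorded 30 min after ONE-Glo addition at room temperature.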

[2] = qHTS assay for small molecule agonists of the antioxidant response element (ARE) signaling pathway measured by Nrf2-dependant transcriptional activity - cell viability counter screen (AID 720653; active means well fitted curve in the direction sought with a large enough effect in the repeat runs; an effect the other way counts as inactive or inconclusive; further: on the % scale 0 is the no-effect control and ±100 the full control effect); conditions: ARE-bla HepG2 viability, CellTiter-Glo ATP luminescence, 16 h; active compounds read low
In short: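 ARE-bla HepG2 cells treated with compounds for 16 h at 37C; this counter screen measures viability as intracellular ATP by CellTiter-Glo luminescence after 30 min at room temperature.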

[3] = qHTS Assay for Identifying Gametocytocidal Compounds (AID 743244);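 further: on the % scale 0 is the no-effect control and ±100 the full control effect; actives lower the fluorescent signal which means gametocytes are killed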; conditions: P. falciparum 3D7 stage III-V gametocytes, alamarBlue, 72 h; max response: active compounds read low
In short: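 Stage III–V gametocytes of P. falciparum 3D7 were seeded at 20,000 cells/well onto pre-dispensed compounds. After 72 h, 37 °C, 5% CO2, alamarBlue was added for another 24 h.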

[4] = qHTS assay for cell viability of HEK293 cells (AID 743288); conditions: ATP luminescence (CellTiter-Glo), 18 h, active compounds read low; further: on the % scale 0 is the no-effect control and ±100 the full control effect; nearly all actives have a fitted effect of over 50% in size
In short: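 Quantitative high-throughput screen: compounds were pinned onto parental HEK293 cells (2,000 per well) after a minimum 5 h settling at 37 C, incubated 18 h at 37 C, and intracellular ATP measured by luciferase luminescence.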

[5] = qHTS assay for cell viability of the p53RE-bla HCT-116 cell line (AID 743292); further: on the % scale 0 is the no-effect control and ±100 the full control effect; nearly all actives have a fitted effect of over 55% in size
In short: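 Compound-exposed HCT-116 (p53RE-bla) cells, 4,000 per well, were kept 16 h at 37 C following a 5 h preincubation. Cell number was estimated from total ATP by CellTiter-Glo luminescence read after 30 min at room temperature.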

[6] = qHTS assay for measurement of the activity of small molecule inhibitors on Zika virus induced Caspase-3 activity in human iPSC derived neural progenitor cells (hNPCs) (AID 1224857); further: % of control where 0% means no effect; nearly all actives have a fitted effect of over 65% in size
In short: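 Values are percent inhibition of virus-induced caspase-3/7 signal, scaled between uninfected cells and ZIKV-infected cells. Infection used 2 FFU/cell for 6 h after 1 h compound exposure.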

[7] = qHTS assay for measurement of the activity of small molecule inhibitors on Zika virus induced Caspase-3 activity in human astrocytoma cells (AID 1224859);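 further: plate controls were ZIKV-infected untreated cells for no effect and uninfected cells for full effect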
In short: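 Compound added 1 h pre-infection; ZIKV 2 FFU/cell on SNB-19 cells, 6 h, 37 C/5% CO2. Caspase-Glo 3/7 luminescence; values as % inhibition of ZIKV-induced caspase activity.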

[8] = qHTS assay to identify small molecule inhibitors of chordoma cells - UCH-1 (AID 1259355); further: on the % scale 0 is the no-effect control and ±100 the full control effect; nearly all actives have a fitted effect of over 55% in size
In short: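 Screening used approved and investigational drugs in 15-point titration against 800 seeded cells per well. A fixed combination of auranofin with camptothecin, doxorubicin, rubitecan and topotecan followed compound addition, and growth was scored by CellTiter-Glo after 48hr.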

[9] = qHTS assay to identify small molecule inhibitors of chordoma cells - UCH-2 (AID 1259356); further: series mostly up to about 46 µM; on the % scale 0 is the no-effect control and ±100 the full control effect
[10] = P-glycoprotein substrates identified in KB-8-5-11 adenocarcinoma cell line, qHTS therapeutic library screen (AID 1346987); conditions: outcome: dose series up to 44.5 µM; further: series mostly up to about 44 µM; on the % scale 0 is the no-effect control and ±100 the full control effect; nearly all actives have a fitted effect of over 65% in size
In short: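 In this qHTS, P-gp-rich KB-8-5-11 cells received library compounds across a concentration range. Viability was quantified by luminescence after 72 h at 37 degree C.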

[11] = qHTS assay for small molecule antagonists of the retinoid-related orphan receptor gamma (ROR-gamma) signaling pathway - cell viability counter screen (AID 720652; active means well fitted curve in the direction sought with a large enough effect in the repeat runs; an effect the other way counts as inactive or inconclusive;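 further: CHO reporter cells with doxycycline-induced ROR-gamma expression; series mostly up to about 92 µM; compound exposure lasted 16 hr before ATP read; on the % scale 0 is the no-effect control and ±100 the full control effect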)
In short: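 CHO RORE-LUC/TET-ROR line, 1,000 cells/well, 37 C 5% CO2 5 hr; cpd or DMSO + doxycycline induction, 16 hr. CellTiter-Glo, 30 min RT, luminescence = ATP content.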

Measured: max response

O=C(O)CCCCC1CCSS1 (centres undefined)
inactive: [1] | [2] 10.3% and -9.69% | [3] 3.67% | [4] -11.1% and -8.74% | [5] | [6] | [7] | [8] | [9] | [10]

O=C(O)c1ccc(OCCCOc2ccc(C(=O)O)cc2)cc1
inactive: [6] | [7] | [8] | [9] | [10]

C=CCNC(N)=S
inactive: [1] | [11] | [2] 0.701% | [3] 5.17% | [4] -7.7% | [5] | [6] | [7] | [8] | [9] | [10]

OC[C@@H](O)[C@@H](O)[C@H](O)[C@H](O)CO
inactive: [1] | [2] -1.54% | [3] 5.56% | [4] -10.6% | [5] | [6] | [7] | [8] | [9] | [10]

CCN(CC)C(=O)c1cccc(C)c1
inactive: [1] | [11] | [2] -1.02% and 2.48% | [3] 18.7% | [4] 4.9% and -5.34% | [5] | [6] | [7] | [8] | [9] | [10]

CC(=O)OCC(COC(C)=O)OC(C)=O
inactive: [1] | [11] | [2] -0.23% and 1.03% | [3] 41.8% | [4] 2.21% and 6.16% | [5] | [6] | [7] | [8] | [9] | [10]

Cc1cc(C)nc(NS(=O)(=O)c2ccc(N)cc2)n1
inactive: [1] | [11] | [2] -4.69% and 1.65% | [3] -2.99% | [4] 2.28% and -2.43% | [5] | [6] | [7] | [8] | [9] | [10]

CCOC(=O)c1cccnc1
inactive: [3] 2.39% | [6] | [7] | [8] | [9] | [10]

CC1CC(OC(=O)c2ccccc2O)CC(C)(C)C1 (centres undefined)
inactive: [1] | [11] | [2] 0.684% | [3] -1.2% | [4] -5.44% | [5] | [6] | [7] | [8] | [9] | [10]

Cc1cc(O)cc(C)c1Cl
inactive: [1] | [2] 0.227% | [3] -2.6% | [4] -9.96% | [5] | [6] | [7] | [8] | [9] | [10]

CCCCCCCC(=O)OCC(COC(=O)CCCCCCC)OC(=O)CCCCCCC
inactive: [1] | [11] | [2] 1.9% | [3] 1.43% | [4] -8.85% | [5] | [6] | [7] | [8] | [9] | [10]

CCCCCC(N)=O
inactive: [1] | [11] | [2] -1.07% | [3] 2.77% | [4] 7.6% | [5] | [6] | [7] | [8] | [9] | [10]

O=C1C(c2[nH]c3ccccc3c2O)=Nc2ccccc21
inactive: [1] | [11] | [2] -0.733% | [4] 1.4% | [5] | [6] | [7] | [8] | [9] | [10]

COc1ccc(O)cc1
inactive: [1] | [11] | [2] -1.63% | [4] -0.79% | [5] | [6] | [7] | [8] | [9] | [10]

Cc1c(N(C)C)c(=O)n(-c2ccccc2)n1C
inactive: [1] | [11] | [2] -0.437% and -7.96% | [4] 1.77% and -15.3% | [5] | [6] | [7] | [8] | [9] | [10]

NC(=O)[C@@H]1CSSCCC(=O)N[C@@H](CCCCN=C(N)N)C(=O)NCC(=O)N[C@@H](CC(=O)O)C(=O)N[C@@H](Cc2c[nH]c3ccccc23)C(=O)N2CCC[C@H]2C(=O)N1 ([Mpa][hArg]GDWPC-NH2; disulfide 1-7)
inactive: [3] 6.22% | [6] | [7] | [8] | [9] | [10]

CC(=O)N[C@H]1[C@H]([C@H](O)[C@H](O)CO)OC(C(=O)O)=C[C@@H]1N=C(N)N
inactive: [3] 5.37% | [6] | [7] | [8] | [9] | [10]

CCCNC(C)C(=O)Nc1c(C)csc1C(=O)OC (centres undefined)
inactive: [3] 7.96% | [6] | [7] | [8] | [9] | [10]

O=S1(=O)OC(c2ccc(O)cc2)(c2ccc(O)cc2)c2ccccc21
inactive: [3] 21.8% | [6] | [7] | [8] | [9] | [10]

Cn1c([N+](=O)[O-])cnc1COC(N)=O
inactive: [3] 1.6% | [6] | [7] | [8] | [9] | [10]

O=C(O)COC(=O)Cc1ccccc1Nc1c(Cl)cccc1Cl
inactive: [3] 5.55% | [6] | [7] | [8] | [9] | [10]
